# Compound activity deposited in PubChem BioAssay by The Scripps Research Institute Molecular Screening Center.
# hgDAF-12 ag: agonists of H. glycines DAF-12 nuclear receptor. 370,000 compounds, 1.8% hits. HEK293 GAL4-hgDAF12 UAS-luciferase reporter, agonist luminescence; normalized to butyrate control. activation, % at 6.8 µM. AID 687014;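 active = activation above a cutoff set at the mean of all screened compounds plus 3 SD, cut at about 10% in these data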;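 note: 0% = DMSO wells and 100% = sodium butyrate wells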
# hcDAF12 agonist: activates DAF-12 receptor from parasite H. contortus. HEK293 hcDAF-12 lit1-tk-luc reporter, luminescence; 0% DMSO, 100% Δ7-dafachronic acid. activation, % at 6.8 µM. 370,000 compounds, 1.4% hits;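 active = activation above the mean of all tested compounds plus 3 SD, cut at about 5.5% in these data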;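 note: 100% = response to 3 µM Δ7-dafachronic acid high control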
# Wee1 degr inh: inhibitors of human Wee1 degradation; reporter increase, % at 5 µM; P30291; 220,000 compounds, 1.2% hits; HeLa Luc-Wee1K328M stability, luciferase luminescence; 100% = proteasome inhibitor MG132 effect;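 active = activation above the mean of all tested compounds plus 3 SD, set per screening run, cut at about 8.8% in these data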;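 note: cells exposed to compound for 20 h before luminescence read; 0% = DMSO alone and 100% = MG132 at 30 µM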
# DAX1 inh-1: NR0B1 (DAX1) inhibition; AID 504766; HEK293 Gal4-DAX1 luciferase reporter, luminescence; inhibition, % at 6.75 µM; P51843; 340,000 compounds, 0.99% hits;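 active = inhibition above the mean over all tested compounds plus 3 SD, cut at about 4.2% in these data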;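 note: 0% = DAX1-transfected cells with DMSO and 100% = empty-vector control cells with DMSO; inhibition shows as a rise in luminescence from relieved DAX1 repression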
# Target sequence (P51843 207-470 limits assumed): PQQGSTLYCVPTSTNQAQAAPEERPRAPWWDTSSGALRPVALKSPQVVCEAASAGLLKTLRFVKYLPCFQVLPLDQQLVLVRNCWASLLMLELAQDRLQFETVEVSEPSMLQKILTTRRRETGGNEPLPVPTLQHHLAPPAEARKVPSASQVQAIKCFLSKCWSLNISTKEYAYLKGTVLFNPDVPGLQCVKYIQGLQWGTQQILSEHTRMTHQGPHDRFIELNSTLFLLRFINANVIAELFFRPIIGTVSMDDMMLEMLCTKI
# DAX1 inh-2: blocks DAX1 repression of SF-1 activated StAR promoter; HEK293T StAR-luciferase reporter, SF-1/DAX-1 repression relief; inhibition, % at 6.8 µM; 370,000 compounds, 1.1% hits;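 active = inhibition above the mean over all tested compounds plus 3 SD, cut at about 3.6% in these data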;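 note: 0% = DAX-1 cells with DMSO and 100% = cells lacking DAX-1 with DMSO; higher inhibition means more luminescence from relief of DAX-1 repression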
# ssDAF12 agonist: activators of S. stercoralis DAF-12 nuclear receptor | HEK293 ssDAF-12/GRIP1 lit1-tk-luc reporter, luminescence; % of 3 µM dafachronic acid response | activation, % at 6.8 µM | 370,000 compounds, 1% hits;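 active = activation above the mean over all tested compounds plus 3 SD, cut at about 0.9% in these data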;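 note: 0% = DMSO-only wells and 100% = 3 µM delta7-dafachronic acid wells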
# DAX1 inh confirm: confirmation of human DAX1 (NR0B1) inhibitors | shares compounds with DAX1 inh-2 | 2,400 compounds, 87% hits | inhibition, % at 6.8 µM | HEK293T StAR-promoter luciferase reporter, SF-1/DAX-1 repression | AID 652134;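 active = inhibition above the average of every tested compound plus 3 SD, cut at about 3.8% in these data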;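 note: 0% = DAX-1 cells with DMSO and 100% = no DAX-1 control cells with DMSO; active compounds raise luminescence by relieving repression of the StAR reporter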
# Target sequence (P51843 whole entry, looked up): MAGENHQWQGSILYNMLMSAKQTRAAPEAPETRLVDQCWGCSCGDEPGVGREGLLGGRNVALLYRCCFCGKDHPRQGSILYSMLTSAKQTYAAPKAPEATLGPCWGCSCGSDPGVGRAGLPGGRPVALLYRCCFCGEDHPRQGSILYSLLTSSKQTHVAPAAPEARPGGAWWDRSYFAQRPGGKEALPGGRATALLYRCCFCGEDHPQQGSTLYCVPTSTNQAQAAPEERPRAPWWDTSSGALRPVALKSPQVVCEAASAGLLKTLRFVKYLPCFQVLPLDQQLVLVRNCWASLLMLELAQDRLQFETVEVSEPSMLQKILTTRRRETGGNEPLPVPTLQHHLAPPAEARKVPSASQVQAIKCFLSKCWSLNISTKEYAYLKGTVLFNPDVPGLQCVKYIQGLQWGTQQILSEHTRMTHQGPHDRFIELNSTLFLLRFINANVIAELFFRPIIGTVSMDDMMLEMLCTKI
# SF1 mutant ctr: nonselective inhibitor or artifact in SF-1 mutant DAX1 counter-screen | shares compounds with DAX1 inh-2 | HEK293 StAR-luciferase, SF-1 AF2 mutant, luminescence | inhibition, % at 6.8 µM | 2,400 compounds, 78% hits;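 active = inhibition above the mean of all tested compounds plus 3 SD, cut at about 3% in these data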;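 note: 0% = DAX-1 transfected cells with DMSO and 100% = cells without DAX-1 with DMSO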
# LXR ag: counter-screen for hcDAF-12 agonists: agonists of human LXR-beta. shares compounds with hcDAF12 agonist. HEK293 Gal4-LXR tk-luc reporter, luminescence, 24 h; normalized: DMSO 0%, positive control 100%. activation, % at 6.8 µM. 3,400 tested, under 10 active;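 active = mean percent activation of the reporter above a cutoff set as the average over tested compounds plus their standard deviation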
# hcDAF12 ag: hcDAF-12 agonism, confirmation assay. shares compounds with hcDAF12 agonist. HEK293 hcDAF-12 lit1-tk-luc reporter, luminescence; % of Δ7-dafachronic acid response. activation, % at 6.8 µM. 3,400 compounds, 61% hits. AID 743032;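 active = mean activation across triplicate tests above the threshold derived from the earlier primary screen, cut at about 5.5% in these data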;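 note: 0% = DMSO only wells and 100% = 3 µM Δ7-dafachronic acid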
# Starred values were filed as active, the others as inactive; . = not tested or not shown. Compounds with a hit are over-represented: about 4.6% of the library has one in this group of screens.
SMILES,hgDAF-12 ag,hcDAF12 agonist,Wee1 degr inh,DAX1 inh-1,DAX1 inh-2,ssDAF12 agonist,DAX1 inh confirm,SF1 mutant ctr,LXR ag,hcDAF12 ag
N#CC1=CC2CN(Cc3ccccc3)C1C1C(=O)N(c3ccccc3)C(=O)C21 (configuration not stated),-0.8,-0.7,.,0.6,-0.8,-0.8,.,.,.,.
Cc1ccc(C2=NN(S(C)(=O)=O)C(c3ccc4c(c3)OCO4)C2)cc1 (configuration not stated),21.3*,12.9*,6.0,1.1,5.4*,0.9*,19.3*,9.0*,1.5,14.0*
Cc1ccc(C(=O)Oc2oc(-c3ccco3)nc2C=Nc2ccc(Cl)cc2)cc1,9.4,8.3*,0.2,0.3,4.6*,0.6,7.9*,4.7*,0.9,3.2
CCOc1ccc(N/C=C/C(=O)c2ccccc2)c([N+](=O)[O-])c1,9.3,11.1*,1.1,-1.6,7.5*,0.2,1.3,-2.4,1.0,4.1
C=CC[C@@H]1NN2C(=O)[C@@H](CCc3ccccc3)[C@@H]3c4ccccc4C=NN3[C@@H]2c2ccccc21,5.3,-1.9,.,.,-0.8,-1.0,.,.,.,.
Cc1ccc(S(=O)(=O)N2[C@@H](c3ccc(F)cc3)C(C(=O)O)=CC[C@H]2c2cccs2)cc1,0.9,-0.7,.,-0.6,-0.5,-1.2,.,.,.,.
C/C(=N\NC(=O)c1ccccc1)C1C2C=CC(C2)C1(C)C (configuration not stated),9.2,8.3*,.,5.3*,6.0*,1.9*,1.9,0.3,0.0,3.7
Cc1ccsc1C(=O)N/N=C/c1ccc2c(c1)OCO2,14.8*,9.1*,0.9,-0.4,7.7*,0.5,15.0*,9.4*,1.6,6.6*
c1ccc(-c2csc(Nc3ccc4c(c3)OCCO4)n2)cc1,18.6*,15.0*,3.4,3.3,6.9*,3.1*,19.9*,7.0*,2.1,16.3*
Cc1ccc(CN2C(=O)c3ccccc3C2c2nnnn2-c2c(C)cccc2C)cc1 (configuration not stated),-6.0,-2.8,.,.,0.3,-0.9,.,.,.,.
Cc1cc(NC(=O)COC(=O)C2CSC3(C)CCC(=O)N23)ccc1Br (configuration not stated),0.5,-0.2,.,-0.3,0.7,-0.9,.,.,.,.
COc1cc(OC)cc(C(=O)Nc2nc3ccc(S(C)(=O)=O)cc3s2)c1,5.5,3.4,-0.9,0.1,-0.3,-1.2,.,.,.,.
Cc1ccccc1/C=N/NC(=O)c1sccc1C,27.1*,12.1*,5.8,2.4,6.2*,2.0*,14.9*,10.2*,1.1,4.8
CN(C)c1ccc(/C=N/NC(=O)c2ccco2)cc1,13.5*,10.3*,3.0,0.1,4.6*,1.2*,13.8*,7.1*,0.9,5.4
Cc1ccc(N/C=C2\CCCCC2=O)nc1,7.2,0.9,-1.0,0.4,-0.4,-1.3,.,.,.,.
Cc1nc(Nc2ccc(C(=O)O)cc2)nc(Nc2ccc(C(=O)O)cc2)c1[N+](=O)[O-],-0.9,-0.3,1.4,0.0,-0.5,-1.6,.,.,.,.
Cc1ccccc1Cn1nnc(C(=O)Nc2cccc(C)c2C)c1N,-4.5,-1.8,-0.9,-1.0,-0.8,-2.0,.,.,.,.
Cc1cc(C(=O)Nc2sc3c(c2C#N)CCC3)no1,7.9,1.1,-0.7,1.3,1.5,-0.1,.,.,.,.
N#C/C(=C\c1ccco1)c1nc2ccccc2s1,16.6*,14.7*,4.0,4.1,5.1*,2.5*,13.5*,9.1*,1.9,11.4*
COC(=O)[C@H]1C[C@H](OC(=O)Nc2cccs2)[C@@]2(O)CN(S(=O)(=O)c3ccc(C)cc3)CC2[C@H]1C(=O)OC (some centres not stated),-2.8,0.7,.,-0.2,-0.2,-0.9,.,.,.,.
CC(C)C[C@@H](CN)NC(=O)c1nc[nH]c1C(=O)N[C@@H](C)C(=O)CNC[C@H](C)NC(=O)c1nc[nH]c1C(=O)N[C@@H](C)C(=O)O,-1.6,-0.3,.,0.9,0.1,-1.1,.,.,.,.
COc1ccc(-c2cc3c(nn2)-c2ccccc2C3=O)cc1,12.2*,9.4*,2.5,1.1,4.5*,2.4*,-1.5,-3.0,0.3,1.5
COc1cccc(-c2nc(-c3cccs3)no2)c1,25.8*,14.6*,3.9,3.1,5.3*,4.0*,16.7*,10.7*,1.9,16.2*
O=C(CCN1C(=O)c2ccccc2C1=O)N1CCOCC1,-1.7,-1.3,0.4,2.0,-0.1,0.1,.,.,.,.
O=c1oc2ccccc2cc1-c1nc2c(s1)CCCC2,12.1*,10.4*,-1.1,0.2,5.0*,0.8,5.2*,-0.6,1.3,14.2*
SMILES,hgDAF-12 ag,hcDAF12 agonist,Wee1 degr inh,DAX1 inh-1,DAX1 inh-2,ssDAF12 agonist,DAX1 inh confirm,SF1 mutant ctr,LXR ag,hcDAF12 ag
C=CCC[C@@H](Cc1ccc(F)cc1)C(=O)OC[C@@H](NC(=O)[C@@H](CC=C)CC(=O)N[C@H](CO)Cc1ccccc1)C(C)(C)C,-1.1,-1.8,.,-0.9,-0.6,-1.6,.,.,.,.
COCCn1c(C)cc(C(=O)COC(=O)c2cccnc2SC)c1C,9.2,7.7*,.,1.9,5.8*,0.2,15.5*,5.6*,1.6,9.4*
CN(Cc1ccccc1F)C(=O)C1CCC(CNS(=O)(=O)c2cccc3cccnc23)CC1 (configuration not stated),-4.0,-3.5,.,.,-1.6,-1.3,.,.,.,.
COc1ccc(CNC(=O)c2cc(-c3cccs3)on2)cc1,-0.6,-1.2,-0.1,0.6,-0.8,-0.5,.,.,.,.
COc1ccccc1-c1csc(C(O)(c2ccccc2)C(F)(F)F)n1 (configuration not stated),0.8,1.2,.,.,0.0,-1.6,.,.,.,.
CC(C)(C)OC(=O)C[C@H]1C/C=C\C[C@H](CC(=O)N[C@@H](CO)Cc2ccccc2)C(=O)N[C@H](C(C)(C)C)COC1=O,-0.6,-0.6,.,-2.4,0.7,-0.4,.,.,.,.
N#CCSc1ccc2nc(-c3ccccc3)cn2n1,7.2,7.5*,.,1.6,7.1*,1.0*,5.8*,4.7*,0.9,8.1*
Cc1cc(C)nc(Nc2nc(-c3ccccc3)cs2)n1,18.4*,22.1*,.,-1.9,4.5*,5.0*,19.6*,8.4*,2.9,36.9*
Cc1c(C(=O)NC2=NCCS2)oc2ccccc12,14.3*,18.8*,-0.9,1.1,5.3*,2.7*,14.4*,7.2*,1.9,20.6*
CC(C)C[C@@H](COCc1ccc([N+](=O)[O-])cc1)N1CCN(C(=O)c2ccc(C(F)(F)F)cc2)CCC1=O,-0.4,0.1,.,.,-1.4,-0.9,.,.,.,.
O=C(/C=C/c1ccco1)Nc1cc(Cl)ccc1C(=O)O,1.4,-1.2,-1.6,-0.8,-0.3,-1.0,.,.,.,.
